The list is not random: actives were taken first. Their share in the collection is about 1.6%.
sEH act: soluble epoxide hydrolase activators, primary screen, biochemical, human sEH; purified human sEH enzymatic activity, activator screen; hit rate 0.04% among 91,000; AID 717, 2007; activation, % at 2 µM; in the data active = activation above about 37%
Target sequence (P34913 whole entry, looked up): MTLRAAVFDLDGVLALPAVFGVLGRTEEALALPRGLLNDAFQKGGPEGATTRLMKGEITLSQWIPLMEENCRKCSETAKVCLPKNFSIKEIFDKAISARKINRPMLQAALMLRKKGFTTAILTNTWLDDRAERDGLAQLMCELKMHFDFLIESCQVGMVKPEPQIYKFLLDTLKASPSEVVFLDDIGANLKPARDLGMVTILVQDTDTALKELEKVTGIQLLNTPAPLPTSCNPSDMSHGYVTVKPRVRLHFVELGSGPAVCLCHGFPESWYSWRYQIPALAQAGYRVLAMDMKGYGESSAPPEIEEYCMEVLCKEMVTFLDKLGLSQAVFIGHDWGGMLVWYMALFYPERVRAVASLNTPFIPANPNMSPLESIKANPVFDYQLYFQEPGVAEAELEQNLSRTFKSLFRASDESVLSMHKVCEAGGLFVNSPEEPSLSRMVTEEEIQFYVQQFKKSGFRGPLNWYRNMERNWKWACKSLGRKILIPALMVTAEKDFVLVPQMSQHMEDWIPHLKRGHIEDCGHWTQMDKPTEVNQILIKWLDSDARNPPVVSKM
PTPN22 act: LYP phosphatase activators, primary screen, biochemical, DiFMUP fluorescence, 2 µM; Tyrosine-protein phosphatase non-receptor type 22 (Homo sapiens), Q9Y2R2; recombinant LYP; 0 = plate median, 100 = signal doubled; activation, % at 2 µM; hit rate 0.11% among 96,000; AID 697, 2007;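 active = activation at 2 µM above a set limit, the mean plus 5 SD, cut at about 37% in these data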
sEH inh: soluble epoxide hydrolase inhibitors, primary screen, biochemical, human sEH. AID 707, 2007. recombinant human sEH enzymatic activity assay. hit rate 0.34% among 91,000. Bifunctional epoxide hydrolase 2 (Homo sapiens), P34913. inhibition, % at 2 µM; in the data active = inhibition above about 80%
LYP inh 2: PTPN22 phosphatase inhibitors, primary screen, biochemical, DiFMUP fluorescence, 2 µM | Tyrosine-protein phosphatase non-receptor type 22 (Homo sapiens), Q9Y2R2 | recombinant LYP catalytic domain | inhibition, % at 2 µM | hit rate 0.21% among 96,000 | AID 640, 2007;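 active = inhibition at 2 µM at or above a set limit, the screen mean plus 3 SD, cut at about 24% in these data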;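 note: 0% = DMSO with enzyme and 100% = enzyme fully blocked by orthovanadate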
EphB4 antag: EphB4-ephrin-B2 interaction antagonists, primary screen, biochemical, TNYL-RAW peptide probe, fluorescence polarization | EphB4 LBD / TNYL-RAW-Alexa532 peptide | Ephrin type-B receptor 4 (Homo sapiens), P54760 | AID 720, 2007 | hit rate 0.15% among 97,000 | inhibition, % at 7 µM;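 active = inhibition above the screen-wide mean inhibition plus 3 SD, cut at about 15% in these data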;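 note: 0% = DMSO wells and 100% = excess unlabeled TNYL-RAW peptide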
PLAP act: PLAP enzyme activators, biochemical, luminescence, HTS; Alkaline phosphatase, placental type (Homo sapiens), P05187; purified PLAP enzyme, luminescent substrate read-out; active compounds read high; activation fold at 20 µM; hit rate 1.2% among 96,000; in the data active = activation fold above about 2
Numbers without * were called inactive; . = no result shown; [ ] = another dose, or the depositor's remark.

SMILES	sEH act	PTPN22 act	sEH inh	LYP inh 2	EphB4 antag	PLAP act
c1ccc(Cn2c(CNc3nc4ccccc4n3CCN3CCOCC3)nc3ccccc32)cc1	-7	1	6	0	1	2.8*
CCC(C)(C)NC(=O)C(c1cccc(OC)c1)N(C(=O)c1ccn[nH]1)c1cccc(OC)c1 (stereo unspecified)	6	-7	-2	5	-3	2.9*
COc1ccc(OC)c(S(=O)(=O)N2CCC(C(=O)Nc3ccc(C)c(C)c3)CC2)c1	-66	0	66	-1	-6	1.6
Cc1ccc2c(c1)[nH]c1c(N3CCN(Cc4ccc5c(c4)OCO5)CC3)ncnc12	.	.	.	.	.	1.8
COc1ccc(C)cc1NC(=S)NNC(=O)c1ccccc1Cl	-1	-4	1	3	9	2.9*
Cc1ccccc1C(=O)NNC(=S)NC(=O)COc1ccccc1	12	4	-11	-9	11	2.4*
CC(=O)Nc1ccccc1-c1nc2ccccc2nc1OCC(=O)c1ccc2ccccc2c1	-4	-9	4	11	-4	1.4
CC1(c2ccccc2)CC(C)(C)N2C(=O)C3(C(C#N)=C(N)Oc4cc(O)ccc43)c3cccc1c32 (stereo unspecified)	13	22	-13	-18	3	1.7
CCc1cc(=O)oc2c(C)c(OCC(=O)N3CCCc4ccccc43)ccc12	-26	-2	26	4	-4	1.6
Cc1cc2c3c(c1)C(C)(c1ccccc1)CC(C)(C)N3C(=O)C21C(C#N)=C(N)OC2=C1C(=O)CC(C)(C)C2 (stereo unspecified)	3	-10	-4	11	2	2*
CCC(=O)c1ccc(N2CCCC2)c(F)c1	39*	-6	-39	6	-6	.
O=C1c2ccccc2-c2onc3ccc(NCc4ccco4)c1c23	.	.	.	.	.	0.8
CCC(=O)c1ccc(N2CCCCCC2)c(F)c1	.	9	.	-12	-8	1.2
Cc1cccc(NC(=O)C23CCC(C)(C2Br)C3(C)C)c1 (stereo unspecified)	-48	-12	48	15	1	0.8
COC(=O)c1ccc(S(=O)(=O)N2C3CCC2CC(NC(=O)NC2CCCCC2)C3)cc1 (stereo unspecified)	-98	-1	98*	2	1	1.2
CCOC(=O)c1c2ccc(OCC(=O)N/N=C/c3ccc(C)cc3)cc2n2ccccc12	-4	-22	5	24*	-1	1.2
Nc1nc(SCc2ccc(Cl)cc2Cl)n[nH]1	-3	0	5	-1	3	1.4
CCc1ccc(-c2nc(CN3CCC(C(=O)NCCc4ccc(OC)c(OC)c4)CC3)c(C)o2)cc1	10	2	-8	-4	3	2.4*
COC(=O)c1ccccc1NC(=O)CSc1nnc(CNS(=O)(=O)c2ccc(C)cc2)n1C	-3	-7	3	6	6	1.1
O=S(=O)(c1ccc(F)cc1)N1CCN(c2ncnc3c2cnn3-c2ccccc2)CC1	-13	0	14	-3	2	0.8
Cc1ccnc(SCCn2c(N3CCC(C)CC3)nc3c2c(=O)n(C)c(=O)n3C)n1	-3	2	-2	-4	-1	.
CC(C)CNc1nnnc2c1sc1nc(N3CCOCC3)c3c(c12)CC(C)(C)SC3	0	-21	4	25*	1	1.1
COc1cc2nc(CN(C)Cc3nc4ccccc4c(=O)[nH]3)[nH]c(=O)c2cc1OC	-6	0	6	0	4	.
CC(C)(C)c1nn(-c2ccccc2)c2[nH]c(=O)c(CNCc3ccc4c(c3)OCO4)cc12	3	-3	-9	5	3	2.1*
Cc1ccc(O)c(-c2cc(-c3ccccc3F)[nH]n2)c1	-10	0	10	2	0	0.9
SMILES	sEH act	PTPN22 act	sEH inh	LYP inh 2	EphB4 antag	PLAP act
CCC1(C)Cc2c(sc3nc(NN)n(C)c(=O)c23)CO1 (stereo unspecified)	9	-5	-12	4	-4	2*
Cc1cc(S(=O)(=O)Nc2ccccc2C(=O)O)ccc1Cl	4	3	-3	-6	-10	1.4
CCn1c(SCC(=O)Nc2cc(C)on2)nnc1-c1ccc(S(=O)(=O)N2CCN(C)CC2)cc1	7	7	-9	-5	0	2*
O=C(N1CCN(c2ccccn2)CC1)N1c2ccccc2Sc2ccccc21	1	-1	1	-2	-7	1
COC(=O)c1sc2nc(CSc3nc4ccc(C)cc4[nH]3)[nH]c(=O)c2c1C	-1	10	-5	-8	1	2*
CCNc1cc2oc(=O)c(CN3CCOCC3)c(C)c2cc1C	6	2	-6	-4	0	2*
COc1ccc(CNC(=O)CCCCCn2c(SCC#N)nc3cc4c(cc3c2=O)OCO4)cc1	.	.	.	.	.	2.1*
CCOc1ccc(-n2nc3c(-n4ncc(C#N)c4N)nnc(C)c3c2C)cc1	-5	4	4	-7	-3	.
CCn1c(SCC(=O)N2CCCC(C)C2)nnc1-c1ccc(S(=O)(=O)N2CCN(C)CC2)cc1 (stereo unspecified)	13	-3	-13	3	6	2*
COc1ccc(CCNC(=O)c2cc(-c3ccccc3O)n[nH]2)cc1OC	0	-4	1	3	-4	.
O=C(Cc1ncn[nH]1)NCCc1ccccc1	4	5	-7	-6	5	2.4*
O=C(CN(C(=O)CNS(=O)(=O)c1ccccc1)C1CCCC1)NCc1ccco1	.	.	.	.	.	1.7
COC(=O)c1ccc(NC(=O)CN(C2CCCCC2)S(C)(=O)=O)cc1	-12	8	10	-12	1	2*
COC(=O)C1=C(C)NC(C)=C(C(=O)OC)C1c1cc2cc(C)ccc2[nH]c1=O	2	-4	-5	6	7	1.4
O=C(CC(O)(c1ccccc1)C(F)(F)F)c1cccs1 (stereo unspecified)	-2	0	-1	0	31*[fluorescence artefact?]	0.8
CCCCNc1nc2ccccc2[nH]1	15	4	-16	0	-3	2.7*
CC(C)c1nc2ccc(NC(=O)C34CC5CC(CC(C5)C3)C4)cc2[nH]1	-6	3	5	-1	-6	2*
CCCc1nc(SCc2ccccc2Cl)n[nH]1	4	12	-2	-14	2	2.2*
O=c1c(/C=N/Nc2ccccc2)c(Sc2nnnn2-c2ccccc2)nc2ccccn12	0	-23	-2	24*	-1	0.7
Cc1ccc(C)c(NC(=S)NCc2ccc3c(c2)OCO3)c1	-2	2	5	2	8	1
O=c1oc2c(CN3CCCCCC3)c(O)ccc2cc1-c1nc2ccccc2[nH]1	.	.	.	.	.	2.4*

Source: PubChem BioAssay
